# Where “and” joins values, the source holds several entries; their conditions need not be identical. Equal entries are not always repeated. Hit rate of the full screen: of about 5,500 compounds, about 2,000 (36%) were called active. Roughly 18% stayed inconclusive and do not appear here. This is one part of the list. Unmarked numbers belong to inactive results. Rule as the data show it: active = normalized growth mostly below about 0.91 (no sharp cut-off); inconclusive = no clear call, values can overlap the other calls; inactive = mostly above about 0.92.
# Experiment: chemical genetic growth profiling, strain panel (AID 1159580);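 also: tested at 20 µM; growth read once vehicle control cultures reached saturation at 30 °C; 1 = growth at the plate median or of vehicle wells; lower values mean less growth of the strain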
# Conditions: S. cerevisiae deletion strains, growth OD
smiles,measurement,setting,value
CCCC(C)C1(CC)C(=O)N=C(S)NC1=O (stereo unspecified),normalized growth,"locus YAL013W, strain DEP1, hits give low values",1.01
same,normalized growth,"locus YAL021C, strain ccr4, hits give low values",0.993
same,normalized growth,"locus YAL026C, strain drs2, hits give low values",0.994
same,normalized growth,"locus YAL030W, strain snc1, hits give low values",0.983
same,normalized growth,"locus YBL061C, strain skt5, hits give low values",1.01
same,normalized growth,"locus YBR009C, strain hhf1, hits give low values",0.992
same,normalized growth,"locus YBR021W, strain FUR4, hits give low values",1.01
same,normalized growth,"locus YBR023C, strain chs3, hits give low values",0.989
same,normalized growth,"locus YBR171W, strain sec66, hits give low values",0.993
same,normalized growth,"locus YBR229C, strain ROT2, hits give low values",1.01
same,normalized growth,"locus YBR231C, strain swc5, hits give low values",1.01
same,normalized growth,"locus YBR279W, strain paf1, hits give low values",0.998
same,normalized growth,"locus YCL011C, strain gbp2, hits give low values",1.01
same,normalized growth,"locus YCL016C, strain dcc1, hits give low values",0.995
same,normalized growth,"locus YCL029C, strain bik1, hits give low values",0.557 (active)
same,normalized growth,"locus YCL061C, strain MRC1, hits give low values",1
same,normalized growth,"locus YCL069W, strain vba3, hits give low values",1
same,normalized growth,"locus YCR088W, strain abp1, hits give low values",0.984
same,normalized growth,"locus YDL005C, strain med2, hits give low values",0.987
same,normalized growth,"locus YDL035C, strain GPR1, hits give low values",1.02
same,normalized growth,"locus YDL040C, strain nat1, hits give low values",0.993
same,normalized growth,"locus YDL074C, strain BRE1, hits give low values",1.06
same,normalized growth,"locus YDL101C, strain DUN1, hits give low values",1.01
same,normalized growth,"locus YDL134C, strain PPH21, hits give low values",1
same,normalized growth,"locus YDL185W, strain tfp1, hits give low values",1.01
same,normalized growth,"locus YDL192W, strain arf1, hits give low values",0.0766 (active)
same,normalized growth,"locus YDR001C, strain nth1, hits give low values",1
same,normalized growth,"locus YDR069C, strain doa4, hits give low values",0.996
same,normalized growth,"locus YDR101C, strain arx1, hits give low values",0.371 (active)
same,normalized growth,"locus YDR137W, strain rgp1, hits give low values",0.908
same,normalized growth,"locus YDR150W, strain NUM1, hits give low values",1.02
same,normalized growth,"locus YDR159W, strain sac3, hits give low values",0.971
same,normalized growth,"locus YDR162C, strain NBP2, hits give low values",1.02
same,normalized growth,"locus YDR195W, strain ref2",0.979
same,normalized growth,"locus YDR297W, strain sur2, hits give low values",0.997
same,normalized growth,"locus YDR318W, strain mcm21, hits give low values",0.0671 (active)
same,normalized growth,"locus YDR334W, strain swr1, hits give low values",0.998
same,normalized growth,"locus YDR335W, strain msn5, hits give low values",0.993
same,normalized growth,"locus YDR388W, hits give low values",0.0597 (active)
same,normalized growth,"locus YDR392W, strain spt3, hits give low values",0.977
same,normalized growth,"locus YDR502C, strain sam2, hits give low values",0.0887 (active)
same,normalized growth,"locus YEL003W, strain gim4, hits give low values",0.997
same,normalized growth,"locus YEL037C, strain rad23, hits give low values",1
same,normalized growth,"locus YEL061C, strain CIN8 (second series), hits give low values",0.997
same,normalized growth,"locus YEL061C, strain CIN8, hits give low values",1
same,normalized growth,"locus YER015W, strain faa2, hits give low values",0.998
same,normalized growth,"locus YER016W, strain bim1, hits give low values",1.01
same,normalized growth,"locus YER110C, hits give low values",0.157 (active)
same,normalized growth,"locus YER111C, strain swi4, hits give low values",1.01
same,normalized growth,"locus YER155C, strain BEM2 (second series), hits give low values",0.986
same,normalized growth,"locus YER155C, strain BEM2, hits give low values",1.01
same,normalized growth,"locus YER167W, strain BCK2, hits give low values",1.02
same,normalized growth,"locus YFR010W, strain ubp6, hits give low values",1.01
same,normalized growth,"locus YGL078C, strain dbp3, hits give low values",0.095 (active)
same,normalized growth,"locus YGL086W, strain mad1, hits give low values",0.0546 (active)
same,normalized growth,"locus YGL167C, strain pmr1, hits give low values",0.991
same,normalized growth,"locus YGL173C, strain kem1, hits give low values",0.99
same,normalized growth,"locus YGL227W, strain vid30, hits give low values",0.981
same,normalized growth,"locus YGL240W, strain doc1, hits give low values",0.982
same,normalized growth,"locus YGL248W, strain PDE1, hits give low values",1.01
same,normalized growth,"locus YGL253W, strain hxk2, hits give low values",1.01
same,normalized growth,"locus YGR078C, strain PAC10, hits give low values",1.03
same,normalized growth,"locus YGR135W, strain pre9, hits give low values",0.0693 (active)
same,normalized growth,"locus YGR229C, strain SMI1, hits give low values",1.01
same,normalized growth,"locus YGR252W, strain gcn5, hits give low values",0.187 (active)
same,normalized growth,"locus YHR013C, strain ard1, hits give low values",0.997
same,normalized growth,"locus YHR027C, strain rpn1, hits give low values",0.996
same,normalized growth,"locus YHR030C, strain SLT2, hits give low values",1.01 and 0.984
same,normalized growth,"locus YHR079C, strain IRE1 (second series), hits give low values",0.407 (active)
same,normalized growth,"locus YHR079C, strain IRE1, hits give low values",0.979
same,normalized growth,"locus YHR094C, strain hxt1, hits give low values",0.0939 (active)
same,normalized growth,"locus YHR129C, strain ARP1, hits give low values",1.01
same,normalized growth,"locus YHR142W, strain chs7, hits give low values",0.986
same,normalized growth,"locus YHR200W, strain rpn10, hits give low values",0.0912 (active)
same,normalized growth,"locus YIL066C, strain RNR3, hits give low values",1.03
same,normalized growth,"locus YIL073C, strain SPO22, hits give low values",1.11
same,normalized growth,"locus YIL125W, strain kgd1, hits give low values",0.141 (active)
same,normalized growth,"locus YIR030C, strain dcg1, hits give low values",0.185 (active)
same,normalized growth,"locus YJL092W, strain hpr5, hits give low values",0.991
same,normalized growth,"locus YJL095W, strain BCK1 (second series), hits give low values",0.995
same,normalized growth,"locus YJL095W, strain BCK1, hits give low values",1 and 0.991
same,normalized growth,"locus YJL115W, strain asf1, hits give low values",0.988
same,normalized growth,"locus YJL129C, strain trk1, hits give low values",0.962
same,normalized growth,"locus YJL134W, strain LCB3, hits give low values",1.01
same,normalized growth,"locus YJL154C, strain vps35, hits give low values",0.987
same,normalized growth,"locus YJL164C, strain tpk1, hits give low values",0.995
same,normalized growth,"locus YJL166W, strain qcr8, hits give low values",0.975
same,normalized growth,"locus YJL168C, strain set2, hits give low values",0.123 (active)
same,normalized growth,"locus YJL187C, strain SWE1 (second series), hits give low values",1
same,normalized growth,"locus YJR043C, strain POL32, hits give low values",1.02
same,normalized growth,"locus YJR066W, strain TOR1, hits give low values",0.945

# — PubChem BioAssay AID1159580 (chemical genetic matrix, 2015)
